Laboratory results: PubChem BioAssay (NCATS)
Inconclusive results are not listed. Entries that show only a call come without a potency. Activity calls are given as the source filed them. The call rests on the fitted dose curve; in most records, active means well fitted inhibition curve with a large enough effect; inconclusive means small, poorly fitted or top-dose-only effect; inactive means flat fitted curve, though single readings scatter.

What was measured:
Assay in all cases: qHTS profiling for inhibitors of Plasmodium falciparum proliferation (AID 504749); further: nearly all actives have a fitted effect of over 60% in size
Details in all cases: P. falciparum in erythrocytes, SYBR Green DNA, 72 h; series mostly up to 28.7 µM
7G8 = system: 7G8
How it was run: (§1)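 P. falciparum-infected erythrocytes (0.3% parasitemia, 2.5% hematocrit) incubated with compound 72 h at 37 C, 5% CO2. Parasite DNA detected by SYBR Green after lysis, overnight at room temperature; normalised to 0.29 uM artemisinin and DMSO.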

CP201 = system: CP201
How it was run: as §1

CP260 = system: CP260
How it was run: as §1

CP291 = system: CP291
How it was run: as §1

CP325 = system: CP325
How it was run: as §1

DIV14 = system: DIV14
How it was run: as §1

DIV17 = system: DIV17
How it was run: as §1

GB4 = system: GB4
How it was run: as §1

ICS = system: ICS
How it was run: as §1

CP203 = system: CP203
How it was run: as §1

CP215 = system: CP215
How it was run: as §1

CP247 = system: CP247
How it was run: as §1

CP266 = system: CP266
How it was run: as §1

PAD = system: PAD
How it was run: as §1

PC26 = system: PC26
How it was run: as §1

ATS95 = system: ATS95
How it was run: as §1

CP297 = system: CP297
How it was run: as §1

CP335 = system: CP335
How it was run: as §1

DIV30 = system: DIV30
How it was run: as §1

P93_24 = system: P93_24
How it was run: as §1
Potency means the concentration at half of the fitted maximal effect.

For `Cc1cc(O)c2c(c1)OC1(C)CCC3C(C)(C)CCCC34COC2C14` (stereo not given), the Potency (7G8) was 8.91 µM (active), the Potency (CP201) was “inactive” and the Potency (CP260) was “inactive”. For the same molecule, the Potency (CP291) was “inactive”, the Potency (CP325) was “inactive” and the Potency (DIV14) was 8.49 µM (active). The Potency (DIV17) was 15.1 µM (active), the Potency (GB4) was 15.1 µM (active) and the Potency (ICS) was 6.31 µM (active).
`CC[C@H]1OC(=O)[C@H](C)C(=O)[C@H](C)[C@@H](OC2O[C@H](C)C[C@H](N(C)C)[C@@H]2O)[C@@](C)(OC)C[C@@H](C)C(=O)[C@@H](C)C2N(CCCCn3cnc(-c4cccnc4)c3)C(=O)O[C@@]21C` (stereo not given in full) was tested, and the Potency (7G8) was 7.94 µM (active), the Potency (CP201) was “inactive” and the Potency (CP203) was “inactive”. The Potency (CP215) was “inactive”, the Potency (CP247) was “inactive” and the Potency (CP266) was “inactive”. For the same molecule, the Potency (CP291) was “inactive”, the Potency (CP325) was “inactive” and the Potency (DIV14) was 12 µM (active). The Potency (DIV17) was 13.5 µM (active), the Potency (ICS) was 10 µM (active) and the Potency (PAD) was 11.2 µM (active). The Potency (PC26) was “inactive”.
For `CN(C)CC[C@@](O)(c1ccccc1)c1ccccc1Cl`, the Potency (7G8) was 3.55 µM (active), the Potency (ATS95) was 11.2 µM (active) and the Potency (CP260) was 10 µM (active). The Potency (CP297) was 5.36 µM (active), the Potency (CP325) was 7.57 µM (active) and the Potency (CP335) was 7.57 µM (active). For the same molecule, the Potency (DIV14) was 6.75 µM (active), the Potency (DIV17) was 6.75 µM (active) and the Potency (DIV30) was 10.7 µM (active). For the same molecule, the Potency (GB4) was 7.57 µM (active), the Potency (ICS) was 4.47 µM (active) and the Potency (P93_24) was 5.62 µM (active). The Potency (PAD) was 11.2 µM (active) and the Potency (PC26) was 7.57 µM (active).
In the case of `O=C1Oc2ccccc2C(=O)C1C(CC(O)c1ccc(-c2ccc(Br)cc2)cc1)c1ccccc1` (stereo not given), the Potency (7G8) is reported as 12.6 µM (active), the Potency (ATS95) is reported as “inactive” and the Potency (CP201) is reported as “inactive”. The Potency (CP203) was “inactive”, the Potency (CP215) was “inactive” and the Potency (CP260) was “inactive”. For the same molecule, the Potency (CP266) was “inactive”, the Potency (CP291) was “inactive” and the Potency (CP297) was “inactive”. The Potency (CP325) was “inactive”, the Potency (DIV30) was “inactive” and the Potency (GB4) was “inactive”. For the same molecule, the Potency (PC26) was “inactive”.
For `CCOc1ccccc1O[C@@H](c1ccccc1)[C@@H]1CNCCO1`, the Potency (7G8) was 5.01 µM (active), the Potency (CP201) was “inactive” and the Potency (CP215) was “inactive”. The Potency (CP266) was “inactive”, the Potency (CP291) was “inactive” and the Potency (CP325) was “inactive”. The Potency (DIV14) was 1.69 µM (active), the Potency (DIV17) was 1.9 µM (active) and the Potency (DIV30) was 6.75 µM (active). For the same molecule, the Potency (ICS) was 5.01 µM (active) and the Potency (P93_24) was 10 µM (active).
In the case of `CC1=C(C/C=C(\C)CCCC(C)CCCC(C)CCCC(C)C)C(=O)c2ccccc2C1=O` (stereo not given), the Potency (7G8) is reported as 8.91 µM (active), the Potency (CP201) is reported as “inactive” and the Potency (CP203) is reported as “inactive”. For the same molecule, the Potency (CP215) was “inactive”, the Potency (CP247) was “inactive” and the Potency (CP266) was “inactive”. The Potency (CP297) was “inactive”, the Potency (CP325) was “inactive” and the Potency (CP335) was 12 µM (active). For the same molecule, the Potency (DIV17) was “inactive”, the Potency (DIV30) was “inactive” and the Potency (ICS) was 3.98 µM (active). The Potency (PAD) was 7.94 µM (active) and the Potency (PC26) was “inactive”.
For `CCC1OC(=O)C[C@@H](O)[C@H](C)[C@@H](OC2OC(C)CC(N(C)C)C2O)[C@@H](CC=O)C[C@@H](C)C(=O)/C=C/[C@]2(C)OC2C1C` (stereo not given in full), the Potency (7G8) was 4.47 µM (active), the Potency (CP297) was 2.13 µM (active) and the Potency (CP335) was 1.2 µM (active). For the same molecule, the Potency (ICS) was 4.47 µM (active) and the Potency (P93_24) was 1.12 µM (active).
In the case of `O=C(O)c1ccccc1-c1c2ccc(=O)cc-2oc2cc(O)ccc12`, the Potency (CP203) is reported as “inactive”, the Potency (CP215) is reported as “inactive” and the Potency (CP266) is reported as “inactive”. The Potency (CP291) was “inactive”.
In the case of `NC(C(=O)O)C(O)c1ccc(O)c(O)c1` (stereo not given), the Potency (CP297) is reported as 16.9 µM (active) and the Potency (ICS) is reported as 11.2 µM (active).
